The results in this text go back to PubChem BioAssay (NCATS).

For experiment [1], the target named is ATP-dependent DNA helicase Q1 (Homo sapiens) (UniProt P46063). In words: qHTS Validation Assay for Inhibitors of RecQ-Like Dna Helicase 1 (RECQ1) (AID 2353). Further: potency means the concentration at half of the fitted maximal effect. The method in brief: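 RECQ1T1 50 nM; forked duplex (20 bp + 30-nt ss tails) 200 nM, ATP 2 mM final; pH 8.0, 2 mM MgCl2, 2.5 ug/ml poly(dI-dC); 15 min compound preincubation; discontinuous kinetic read over 2 h at RT.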
(qHTS replaces the single test concentration by a dilution series.)

Experiment [2] deals with RecQ-like DNA helicase BLM (Homo sapiens) (UniProt P54132). The experiment can be described thus: qHTS Validation Assay for Inhibitors of Bloom's syndrome helicase (BLM) (AID 2364). In a few lines: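 BLM 50 nM in 25 mM Tris-HCl pH 8.0, 5 mM NaCl, 2 mM MgCl2, 1 mM DTT, 0.01% Tween-20, 2.5 ug/ml poly(dI-dC); 15 min cpd preinc, RT. Start: 200 nM forked DNA + 2 mM ATP (final). TAMRA read, 2 reads 2 h apart.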

A short description of experiment [3]: Cytometric Cell-Based qHTS for Inhibitors of the mTORC1 Signaling Pathway in MEF (Tsc2-/-, p53-/-) Cells (AID 2660). Further: potency means the concentration at half of the fitted maximal effect. In a few lines: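 Immunofluorescence qHTS of rpS6 Ser235/236 phosphorylation: MEFs (Tsc2-/-, p53-/-) treated 24 h, 37 C, in DMEM + 10% FBS. Alexa-488 signal normalized to PI count, referenced to rapamycin (7.5 nM) and DMSO; PI cell number recorded for viability.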

Experiment [4] is described as follows: High Content Imaging Cell-Based qHTS for Inhibitors of the mTORC1 Signaling Pathway in MEF (Tsc2-/-, p53-/-) Cells (AID 2666).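 Further: percent of cells scored positive for phospho-rpS6 Ser235/236 immunostaining by imaging.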 Further: potency means the concentration at half of the fitted maximal effect. In a few lines: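 Inhibition of rpS6 phosphorylation is measured by immunofluorescence imaging in empty-vector Tsc2-/-, p53-/- mouse embryonic fibroblasts after 24 hrs compound exposure at 37 degree Celsius. Results are reported as % positive cells per well.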

Experiment [5] in a line: High Content Imaging Cell-Based qHTS for Inhibitors of the mTORC1 Signaling Pathway in MEF Cells (AID 2667). Further: potency means the concentration at half of the fitted maximal effect. In a few lines:
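Fixed-cell imaging of phospho-S6 (Ser235/236, Alexa-488) after 24 hrs of compound treatment at 37 degree Celsius. Signal was normalized to Hoechst, and thresholds from the highest and lowest wells split cells into % active versus % non-active.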

A short description of experiment [6]: Validation screen for small molecules that induce DNA re-replication in MCF 10A normal breast cells (AID 463097). Further: nearly all actives have a fitted effect of over 60% in size. The method in brief:
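MCF 10A cells exposed to compound 48 hr at 37 C, 5% CO2, then Hoechst-stained 40 min. Laser-scanning imaging of nuclear DNA content (405 nm ex, 500-530 nm em); re-replication scored as rise in nuclei with elevated fluorescence intensity.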

In experiment [7] the target is Ubiquitin carboxyl-terminal hydrolase 2 (Homo sapiens) (UniProt O75604). In words: qHTS Validation Assay for Inhibitors of Ubiquitin-specific Protease USP2a Using CHOP2 as the Reporter (AID 463106). In a few lines:
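Inhibition is expressed relative to NEM as the full-inhibition control, with concentration-response curves classed by fit quality, magnitude and activity. Enzyme (USP2 core, 10nM) meets 25nM Ub-CHOP2 after compound preincubation; readings are taken at 60min.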

In experiment [8] the target is Tumor susceptibility gene 101 protein (Homo sapiens) (UniProt Q99816). The experiment can be described thus: qHTS Validation Assay for Iinhibitors of HIV-1 Budding by Blocking the Interaction of PTAP/TSG101 (AID 485342; calls by dose curve). The method in brief: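 Tsg101 binding domain (10 uM) with FITC-labeled PTAP peptide (50 nM) in HEPES pH 7.5 buffer, 20 min at r.t. with compounds. Binding measured by fluorescence polarization.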

Experiment [9] concerns the target Beta-2 adrenergic receptor (Homo sapiens) (UniProt P07550). The experiment can be described thus: qHTS validation assay of beta-arrestin-biased ligands of beta2-adrenergic receptor (AID 485366). The method in brief: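 Agonism was measured as beta-arrestin recruitment to recombinant beta2-AR, releasing tTA to drive luciferase. Cells were exposed for 18 hr at 37 degrees C to a series up to 46 microM. %Activity from corrected luminescence gave concentration-response curves.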

A short description of experiment [10]: Quantitative high throughput screen for delayed death inhibitors of the malarial parasite plastid, 96 hour incubation (AID 488745). Further: nearly all actives have a fitted effect of over 70% in size. Further: potency means the concentration at half of the fitted maximal effect. The method in brief:
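Two-generation (96 h) exposure of luciferase-reporter P. falciparum in erythrocytes, 2% hematocrit, 0.1% parasitemia final, 37 C, 5% CO2, RPMI 1640 with 0.5% Albumax. Growth inhibition scored by reduced luminescence.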

In experiment [11] the target is Thioredoxin reductase 1, cytoplasmic (Rattus norvegicus) (UniProt O89049). The experiment can be described thus: qHTS Assay for Substrates of Mammalian Selenoprotein Thioredoxin Reductase 1 (TrxR1) (AID 488772).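 Further: series mostly up to about 57 µM; a drop in NADPH fluorescence below the no-compound background marks a TrxR1 substrate.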 The method in brief: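 In this dual-purpose format, potential substrates are identified from the first fluorescence read after selenite addition, not from the 8-minute delta. Rat enzyme is preincubated with NADPH and then with compound at ~22 deg C.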

Experiment [12] shares this target. In words: qHTS Assay for Inhibitors of Mammalian Selenoprotein Thioredoxin Reductase 1 (TrxR1) (AID 488773). Further: nearly all actives have a fitted effect of over 40% in size. Further: potency means the concentration at half of the fitted maximal effect. The conditions noted are these: Potency: inhibition. The method in brief: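 Inhibition is scored from the loss of NADPH fluorescence between first and last reads of an 8-min kinetic run. Selenite (400 uM) was the substrate, added after 15 min compound preincubation at room temperature.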

The target in experiment [13] is Flap endonuclease 1 (Homo sapiens) (UniProt P39748). The experiment can be described thus: qHTS Validation Assay for the Inhibitors of Human Flap endonuclease 1 (FEN1) (AID 488816). Further: potency means the concentration at half of the fitted maximal effect. The method in brief:
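Steps: add FEN1 (10 nM reagent) or buffer only; pin compounds; hold 15 min at room temperature; start with substrate, 50 nM final; read at 0 and 15 min; correct, normalize and fit a four-parameter Hill curve.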

For experiment [14], the target named is M-phase phosphoprotein 8 (Homo sapiens) (UniProt Q99549). In words: qHTS Validation Assay for Inhibitors for MPP8 Chromodomain Interactions with Methylated Histone Tails (AID 488949). Further: nearly all actives have a fitted effect of over 55% in size. Further: potency means the concentration at half of the fitted maximal effect. The method in brief:
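MPP8 (50 nM) was pre-bound to 50 nM biotinylated H3(1-18)K9me3 peptide in PBS pH 7.4 with 0.01% Tween-20. Compounds were then added for 30 min at room temperature, and complex disruption was read by AlphaScreen with streptavidin donor and nickel-chelate acceptor beads.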

Experiment [15] addresses Ferritin light chain (Equus caballus) (UniProt P02791). The experiment can be described thus: qHTS Validation Assay for Identification of Novel General Anesthetics (AID 2323). Further: potency means the concentration at half of the fitted maximal effect. The method in brief:
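Horse-spleen apoferritin (10 uM) in PBS with 50% saturated 1-aminoanthracene; compounds pin-transferred, 10 min at room temperature. Fluorescence read at 380/535 nm, normalized to free 1-AMA and 1-AMA/apoferritin values; four-parameter Hill fit.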

Experiment [16] can be described thus: Cytometry Cell-Based qHTS for Inhibitors of the mTORC1 Signaling Pathway in MEF cells (AID 2668). Further: potency means the concentration at half of the fitted maximal effect. The method in brief:
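MEFs (Tsc2-/-, p53-/- stably expressing WT Tsc2) treated 24 h at 37 degree Celsius, fixed, stained with Alexa-488 anti-phospho-rpS6 Ser235/236 and propidium iodide; Acumen laser scanning. Reported as % positive cells, phospho-S6 normalized to PI.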

A short description of experiment [17]: Quantitative high throughput screen for delayed death inhibitors of the malarial parasite plastid, 48 hour incubation (AID 488752). Further: nearly all actives have a fitted effect of over 65% in size. Further: potency means the concentration at half of the fitted maximal effect. The method in brief: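 Cultures: infected erythrocytes at final 2% hematocrit and 0.1% parasitemia in Albumax-supplemented RPMI. Parasites express integrated firefly luciferase. Incubation with compound lasts 48 h before luminescent detection of remaining reporter activity.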

Experiment [18] deals with ATP-dependent 6-phosphofructokinase (Trypanosoma brucei brucei) (UniProt O15648). The experiment can be described thus: qHTS Validation Assay to Find Inhibitors of T. brucei phosphofructokinase (AID 485368). In a few lines: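 ADP-Glo luminescence, two-step: residual ATP depleted, then ADP converted to ATP for luciferase. Enzyme 1.25 nM, F6P 0.5 mM, ATP 0.1 mM, pH 8.0 TEA buffer, 45 min RT. Curves fitted and classed by quality and efficacy.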

Several values for one entry are separate records, joined by “and”; a condition that tells them apart may be missing. Equal values may be shown once. Results filed as inconclusive are left out. Activity calls are given as the source filed them. Unless noted, the call rests on the fitted dose curve; in most records, active means well fitted curve in the direction sought with a large enough effect; inconclusive means small, poorly fitted or top-dose-only effect, or another doubt; inactive means no such curve, though single readings can be large; an effect the other way counts as inactive or inconclusive.

Sequence of Thioredoxin reductase 1, cytoplasmic (Rattus norvegicus) (O89049 whole entry, looked up): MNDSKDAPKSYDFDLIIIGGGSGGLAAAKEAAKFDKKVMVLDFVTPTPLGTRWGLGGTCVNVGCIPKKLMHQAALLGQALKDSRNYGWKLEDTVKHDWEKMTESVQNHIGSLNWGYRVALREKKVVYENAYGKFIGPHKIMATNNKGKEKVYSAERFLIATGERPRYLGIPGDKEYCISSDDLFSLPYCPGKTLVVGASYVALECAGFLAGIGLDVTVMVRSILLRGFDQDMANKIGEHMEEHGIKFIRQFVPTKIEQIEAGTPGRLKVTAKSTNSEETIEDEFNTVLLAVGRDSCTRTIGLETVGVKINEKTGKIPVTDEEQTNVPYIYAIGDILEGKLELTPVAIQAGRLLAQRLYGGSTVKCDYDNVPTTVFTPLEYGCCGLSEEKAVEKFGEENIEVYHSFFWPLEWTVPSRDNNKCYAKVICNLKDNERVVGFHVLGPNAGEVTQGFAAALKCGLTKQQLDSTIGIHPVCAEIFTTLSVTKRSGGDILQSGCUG
Sequence of ATP-dependent 6-phosphofructokinase (Trypanosoma brucei brucei) (O15648 whole entry, looked up): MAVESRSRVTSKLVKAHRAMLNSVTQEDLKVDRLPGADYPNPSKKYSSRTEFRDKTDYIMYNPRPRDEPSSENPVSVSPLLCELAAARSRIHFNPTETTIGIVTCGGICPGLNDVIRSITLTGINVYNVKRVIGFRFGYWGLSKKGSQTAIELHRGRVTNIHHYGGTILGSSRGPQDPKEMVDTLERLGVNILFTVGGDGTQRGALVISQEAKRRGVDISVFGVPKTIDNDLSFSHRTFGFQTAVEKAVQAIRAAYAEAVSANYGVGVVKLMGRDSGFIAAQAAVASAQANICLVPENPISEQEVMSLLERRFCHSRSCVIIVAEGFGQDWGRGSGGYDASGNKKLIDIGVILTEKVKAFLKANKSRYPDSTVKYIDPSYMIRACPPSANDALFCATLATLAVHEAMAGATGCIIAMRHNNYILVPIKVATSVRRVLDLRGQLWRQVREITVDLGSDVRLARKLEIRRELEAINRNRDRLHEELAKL
Sequence of Ferritin light chain (Equus caballus) (P02791 2-175 limits assumed): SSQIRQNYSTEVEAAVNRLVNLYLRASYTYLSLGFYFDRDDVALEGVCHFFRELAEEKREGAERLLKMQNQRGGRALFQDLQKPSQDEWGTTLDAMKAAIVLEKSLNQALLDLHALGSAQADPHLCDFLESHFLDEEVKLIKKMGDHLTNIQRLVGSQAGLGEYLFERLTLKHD
Sequence of ATP-dependent DNA helicase Q1 (Homo sapiens) (P46063 whole entry, looked up): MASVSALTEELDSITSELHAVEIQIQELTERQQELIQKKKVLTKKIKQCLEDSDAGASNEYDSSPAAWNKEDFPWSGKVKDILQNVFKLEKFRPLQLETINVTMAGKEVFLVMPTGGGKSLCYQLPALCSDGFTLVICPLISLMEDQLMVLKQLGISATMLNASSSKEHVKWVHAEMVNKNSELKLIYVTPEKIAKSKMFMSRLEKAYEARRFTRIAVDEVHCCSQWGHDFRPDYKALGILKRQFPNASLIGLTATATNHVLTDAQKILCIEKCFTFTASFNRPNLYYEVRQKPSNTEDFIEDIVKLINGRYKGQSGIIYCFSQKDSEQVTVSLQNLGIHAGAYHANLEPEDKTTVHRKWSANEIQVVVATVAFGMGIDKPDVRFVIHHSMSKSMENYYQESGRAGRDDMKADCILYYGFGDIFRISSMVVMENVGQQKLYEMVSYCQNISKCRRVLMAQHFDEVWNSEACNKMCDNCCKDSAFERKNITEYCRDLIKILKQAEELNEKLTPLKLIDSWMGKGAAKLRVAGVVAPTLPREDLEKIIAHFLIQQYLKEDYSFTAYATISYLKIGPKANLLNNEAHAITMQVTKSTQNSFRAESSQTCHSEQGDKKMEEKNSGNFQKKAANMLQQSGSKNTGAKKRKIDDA
Sequence of Tumor susceptibility gene 101 protein (Homo sapiens) (Q99816 whole entry, looked up, the tested form may be a part): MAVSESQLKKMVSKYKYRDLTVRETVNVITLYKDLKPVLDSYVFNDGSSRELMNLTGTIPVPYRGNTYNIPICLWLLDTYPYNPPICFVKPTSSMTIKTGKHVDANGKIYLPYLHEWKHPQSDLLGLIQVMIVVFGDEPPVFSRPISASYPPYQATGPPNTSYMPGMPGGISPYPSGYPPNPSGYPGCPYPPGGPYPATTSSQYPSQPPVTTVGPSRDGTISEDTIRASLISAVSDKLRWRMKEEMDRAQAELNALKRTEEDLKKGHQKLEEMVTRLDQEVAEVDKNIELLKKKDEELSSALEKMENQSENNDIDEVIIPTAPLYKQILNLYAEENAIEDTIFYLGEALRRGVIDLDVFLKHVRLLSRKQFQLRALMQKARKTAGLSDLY
Sequence of Beta-2 adrenergic receptor (Homo sapiens) (P07550 whole entry, looked up): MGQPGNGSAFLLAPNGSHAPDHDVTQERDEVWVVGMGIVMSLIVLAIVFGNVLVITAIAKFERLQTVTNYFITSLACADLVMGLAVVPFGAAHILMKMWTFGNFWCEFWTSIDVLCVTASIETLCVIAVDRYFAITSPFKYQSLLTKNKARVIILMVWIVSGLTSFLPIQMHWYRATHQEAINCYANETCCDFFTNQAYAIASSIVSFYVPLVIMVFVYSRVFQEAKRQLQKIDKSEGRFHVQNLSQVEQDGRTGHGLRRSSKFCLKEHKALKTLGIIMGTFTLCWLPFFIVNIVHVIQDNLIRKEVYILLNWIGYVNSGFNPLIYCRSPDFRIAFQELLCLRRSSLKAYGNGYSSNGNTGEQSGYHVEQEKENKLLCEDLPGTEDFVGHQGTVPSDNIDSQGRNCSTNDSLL
Sequence of M-phase phosphoprotein 8 (Homo sapiens) (Q99549 whole entry, looked up): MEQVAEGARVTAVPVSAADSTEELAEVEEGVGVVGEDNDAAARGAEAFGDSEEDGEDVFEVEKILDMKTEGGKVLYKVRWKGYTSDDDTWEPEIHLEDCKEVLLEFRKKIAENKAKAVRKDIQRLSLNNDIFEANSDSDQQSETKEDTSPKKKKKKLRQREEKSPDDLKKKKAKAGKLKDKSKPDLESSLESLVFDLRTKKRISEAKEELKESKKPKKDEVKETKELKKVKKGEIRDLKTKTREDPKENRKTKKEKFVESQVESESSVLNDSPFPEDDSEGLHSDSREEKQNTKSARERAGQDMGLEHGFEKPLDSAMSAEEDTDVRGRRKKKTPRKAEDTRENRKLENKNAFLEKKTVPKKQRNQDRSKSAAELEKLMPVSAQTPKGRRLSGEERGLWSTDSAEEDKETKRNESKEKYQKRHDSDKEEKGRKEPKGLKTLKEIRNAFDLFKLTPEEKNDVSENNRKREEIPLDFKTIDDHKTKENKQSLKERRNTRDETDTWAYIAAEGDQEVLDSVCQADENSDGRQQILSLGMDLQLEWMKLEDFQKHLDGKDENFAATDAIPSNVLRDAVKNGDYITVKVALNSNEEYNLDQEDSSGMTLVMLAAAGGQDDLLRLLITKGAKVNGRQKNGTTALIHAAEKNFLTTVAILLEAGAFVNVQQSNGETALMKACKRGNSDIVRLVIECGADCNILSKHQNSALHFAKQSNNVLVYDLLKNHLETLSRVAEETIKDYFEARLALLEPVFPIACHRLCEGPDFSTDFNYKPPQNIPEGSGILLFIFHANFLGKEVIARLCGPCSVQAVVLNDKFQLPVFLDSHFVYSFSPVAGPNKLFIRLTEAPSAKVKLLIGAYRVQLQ
Sequence of Ubiquitin carboxyl-terminal hydrolase 2 (Homo sapiens) (O75604 whole entry, looked up): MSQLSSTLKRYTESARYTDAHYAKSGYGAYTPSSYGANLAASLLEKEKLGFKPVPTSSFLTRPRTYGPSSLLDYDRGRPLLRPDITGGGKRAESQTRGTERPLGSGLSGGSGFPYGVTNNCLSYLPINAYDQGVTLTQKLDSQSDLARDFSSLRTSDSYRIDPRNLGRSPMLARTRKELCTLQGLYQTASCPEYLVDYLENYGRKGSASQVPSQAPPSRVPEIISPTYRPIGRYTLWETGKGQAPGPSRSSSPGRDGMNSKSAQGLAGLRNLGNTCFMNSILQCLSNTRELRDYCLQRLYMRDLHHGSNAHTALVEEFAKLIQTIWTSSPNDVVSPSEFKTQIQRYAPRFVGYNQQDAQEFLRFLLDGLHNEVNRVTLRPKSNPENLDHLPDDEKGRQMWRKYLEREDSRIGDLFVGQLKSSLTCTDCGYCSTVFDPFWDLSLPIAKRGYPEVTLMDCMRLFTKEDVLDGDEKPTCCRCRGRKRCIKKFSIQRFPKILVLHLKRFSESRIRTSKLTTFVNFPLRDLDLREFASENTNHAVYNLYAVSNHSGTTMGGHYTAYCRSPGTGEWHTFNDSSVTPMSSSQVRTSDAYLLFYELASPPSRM
Sequence of Flap endonuclease 1 (Homo sapiens) (P39748 whole entry, looked up): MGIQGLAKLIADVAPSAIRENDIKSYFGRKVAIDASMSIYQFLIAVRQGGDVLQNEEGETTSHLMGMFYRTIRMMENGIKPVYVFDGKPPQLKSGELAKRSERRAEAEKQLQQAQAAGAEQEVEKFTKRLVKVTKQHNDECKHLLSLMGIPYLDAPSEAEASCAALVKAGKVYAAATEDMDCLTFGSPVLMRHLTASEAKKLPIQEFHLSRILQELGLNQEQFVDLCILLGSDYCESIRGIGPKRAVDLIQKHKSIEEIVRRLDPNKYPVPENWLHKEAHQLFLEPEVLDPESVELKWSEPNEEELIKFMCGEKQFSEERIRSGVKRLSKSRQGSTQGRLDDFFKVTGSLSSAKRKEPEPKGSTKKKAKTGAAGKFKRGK

With `O=C1c2ccccc2-c2n[nH]c3cccc1c23`, the Potency entry in [1], in experiment [2], in [3], in experiment [4], in experiment [5] and in experiment [6] was “inactive” in each case. Also, the Potency result in [12], in experiment [13] and in experiment [14] was “inactive” in each case. Besides, the call in experiment [7], in [8], in [9] and in experiment [11] was inactive. Also, in experiment [10], the Potency is 4.65 µM (active).
`O=C1NC(=O)C(c2ccccc2[N+](=O)[O-])=C1Nc1ccc(O)c(Cl)c1`: the Potency result in [15], in experiment [1], in experiment [3], in [4], in [5] and in [16] was “inactive” in each case. The Potency entry in [17] is “inactive”. Also, the call in experiment [7], in experiment [8], in [9] and in [11] was inactive. Also, the results for the Potency in experiment [12], in experiment [13] and in experiment [14] were 2.67 µM (active), 18.9 µM (active) and 56.2 µM (active), respectively.
With `COc1cc2c(cc1OC)C1CC(=O)C(CC(C)C)CN1CC2` (centres undefined), the Potency result in [3], in [4], in [5], in experiment [12], in experiment [13] and in experiment [14] was “inactive” throughout. The result in experiment [7], in experiment [8], in experiment [9] and in [11] was inactive.
Regarding `CC1(C)C(=O)N(CCN2CCC(C(=O)c3ccc(F)cc3)CC2)c2ccccc21`, the Potency entry in experiment [1], in experiment [3], in experiment [4], in [5], in experiment [16] and in [12] was “inactive” each time. Also, the Potency entry in experiment [13] and in experiment [14] was “inactive” each time. Further, the compound was classed as inactive in experiment [7], in experiment [8], in [9] and in experiment [11].
With `CCOC(=O)C(C)Oc1cccc2c(=O)n(CC(=O)Nc3ccc4c(c3)OCCO4)ccc12` (centres undefined), the Potency entry in experiment [3], in experiment [4], in experiment [5], in experiment [16], in [18] and in experiment [12] was “inactive” each time. Besides, the Potency entry in experiment [13] and in experiment [14] was “inactive” in each case. In addition, the outcome in experiment [7], in experiment [8], in experiment [9] and in experiment [11] was inactive.
`OC(CN1CCN(c2cccc(Cl)c2)CC1)C(c1ccccc1)c1ccccc1` (centres undefined): the Potency entry in [15], in experiment [1], in [3], in [4], in experiment [5] and in experiment [16] was “inactive” in each case. The Potency result in [18], in experiment [10], in experiment [17], in experiment [12], in [13] and in [14] was “inactive” throughout. The outcome in [7], in experiment [8] and in experiment [9] was inactive.
For `O=Nc1c(-c2c(O)[nH]c3cc(Br)ccc23)[nH]c2ccccc12`, the Potency entry in experiment [1], in [6], in experiment [12] and in [13] was “inactive” in each case. The Potency in [5] was 2.33 µM (active); in experiment [16], 5.21 µM (active); in experiment [10], 4.65 µM (active); in experiment [17], 10.4 µM (active); in experiment [14], 3.55 µM (active) and 5.97 µM (active). Further, the outcome in experiment [7], in experiment [8], in experiment [9] and in experiment [11] was inactive.
On to `CC(=O)N1CCN(c2ccc(OC[C@H]3CO[C@](Cn4ccnc4)(c4ccc(Cl)cc4Cl)O3)cc2)CC1`, for which the Potency result in experiment [1], in experiment [3], in experiment [4], in [5], in experiment [16] and in experiment [18] was “inactive” each time. In addition, the Potency result in [12] was “inactive”. The call in experiment [7], in experiment [8], in [9] and in [11] was inactive.
Turning to `C[C@H](Cc1ccc(O)c(O)c1)[C@@H](C)Cc1ccc(O)c(O)c1`, the Potency in experiment [15] was 12.6 µM (active); in experiment [1] it was 11.2 µM (active); in [10] it was 13.1 µM (active); in experiment [12], 9.47 µM (active); in [13], 0.752 µM (active); in experiment [14] it was 25.1 µM (active) and 23.8 µM (active). In addition, the Potency result in experiment [3], in experiment [4] and in experiment [5] was “inactive” throughout. Further, the compound was called inactive in [7], in [8], in [9] and in experiment [11].
For `Oc1ccc2ccccc2c1SSc1c(O)ccc2ccccc12`, the Potency entry in experiment [3], in experiment [4], in [5], in [16], in experiment [18] and in [12] was “inactive” each time. In addition, in experiment [13], the Potency result is “inactive”. The call in experiment [8], in experiment [9] and in experiment [11] was inactive.
Take `Nc1nc(N)c(N=O)c(OCC2CCCCC2)n1`: the Potency in [3] and in [4] was 14.7 µM (active) in each case. Further, the call in experiment [7], in [8], in [9] and in experiment [11] was inactive. In addition, the Potency result in experiment [18], in [12], in experiment [13] and in [14] was “inactive” throughout.
